Calls of active or inactive are those of the source. Unless noted, the rule behind the calls is not given here.
Legend:
[1] = RPL19A-GFP modulators, yeast TOR pathway, confirmation, cell-based, S. cerevisiae, flow cytometry, cherry picks, mother/daughter gates (AID 2270;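 active = GFP response below 50% of the DMSO control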); conditions: S. cerevisiae RPL19A-GFP strain, 3 h, at 10 µM, stronger effect = lower value, 100 = same GFP as DMSO wells
[2] = LAP4-GFP expression modulators in yeast, confirmation, cell-based, cherry picks, flow cytometry, mother/daughter gates (AID 2271;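 active = GFP response above 150% of the DMSO control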;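 note: ratio of sample to DMSO plate mean so 100% equals DMSO level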); conditions: S. cerevisiae LAP4-GFP strain, 3 h, at 10 µM, stronger effect = higher value
[3] = modulators of CIT2-GFP expression in yeast, confirmation, S. cerevisiae, GFP fusion, cherry picks, mother/daughter gates (AID 2274;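 active = GFP response above 150% of the DMSO level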); conditions: S. cerevisiae CIT2-GFP strain, flow cytometry, 3 h, at 10 µM, stronger effect = higher value
[4] = tested on: Botulinum neurotoxin type F light chain protease (Clostridium botulinum); assay: Botulinum neurotoxin type F light chain protease inhibition, multiplex microsphere flow cytometry, validation set (AID 588459); conditions: multiplex microsphere protease substrate cleavage assay, at 10 µM, stronger effect = higher value
[5] = biological target: Botulinum neurotoxin type A (Clostridium botulinum) (UniProt P0DPI0); assay: BoNT/A light chain protease inhibitors, biochemical, multiplex microsphere flow cytometry, validation set (AID 588460); conditions: at 10 µM, stronger effect = higher value
Botulinum neurotoxin type A (Clostridium botulinum), sequence (P0DPI0 whole entry, looked up): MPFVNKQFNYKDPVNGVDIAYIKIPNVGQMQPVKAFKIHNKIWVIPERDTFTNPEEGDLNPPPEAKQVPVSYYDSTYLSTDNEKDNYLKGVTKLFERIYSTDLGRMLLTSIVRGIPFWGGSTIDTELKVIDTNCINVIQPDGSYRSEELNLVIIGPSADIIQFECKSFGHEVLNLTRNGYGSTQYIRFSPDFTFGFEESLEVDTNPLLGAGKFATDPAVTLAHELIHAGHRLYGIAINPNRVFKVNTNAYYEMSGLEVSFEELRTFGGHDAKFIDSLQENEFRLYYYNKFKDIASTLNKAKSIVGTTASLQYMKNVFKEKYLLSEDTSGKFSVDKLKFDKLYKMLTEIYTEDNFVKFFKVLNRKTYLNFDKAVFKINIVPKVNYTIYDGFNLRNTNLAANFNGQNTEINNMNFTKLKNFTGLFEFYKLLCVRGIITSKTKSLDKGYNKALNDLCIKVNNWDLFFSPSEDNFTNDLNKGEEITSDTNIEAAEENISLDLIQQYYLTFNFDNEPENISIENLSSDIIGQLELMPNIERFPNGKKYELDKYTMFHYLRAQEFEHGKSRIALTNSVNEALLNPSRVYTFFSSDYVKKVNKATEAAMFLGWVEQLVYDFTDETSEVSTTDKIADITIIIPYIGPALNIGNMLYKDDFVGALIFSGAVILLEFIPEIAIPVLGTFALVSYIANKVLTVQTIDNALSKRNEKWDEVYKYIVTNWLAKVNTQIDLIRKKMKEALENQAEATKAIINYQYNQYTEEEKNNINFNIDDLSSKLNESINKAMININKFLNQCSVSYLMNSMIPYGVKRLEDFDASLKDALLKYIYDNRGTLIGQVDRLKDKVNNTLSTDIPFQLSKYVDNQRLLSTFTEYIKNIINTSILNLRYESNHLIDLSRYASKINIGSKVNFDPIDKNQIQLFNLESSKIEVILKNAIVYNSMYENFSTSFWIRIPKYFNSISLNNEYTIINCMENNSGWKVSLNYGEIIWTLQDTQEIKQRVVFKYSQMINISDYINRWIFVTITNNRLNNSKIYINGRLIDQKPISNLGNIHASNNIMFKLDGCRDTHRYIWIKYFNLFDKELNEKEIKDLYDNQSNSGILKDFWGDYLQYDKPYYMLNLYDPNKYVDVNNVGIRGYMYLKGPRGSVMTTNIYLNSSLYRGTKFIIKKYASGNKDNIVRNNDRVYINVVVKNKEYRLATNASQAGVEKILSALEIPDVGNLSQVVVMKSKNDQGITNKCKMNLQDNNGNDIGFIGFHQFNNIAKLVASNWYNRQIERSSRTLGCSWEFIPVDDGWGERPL

[6] = inhibitors of CD8+ T cell-vesicle binding, pilot screen, LFA-1/ICAM-1 modulator project, MLPCN validation set, flow cytometry (AID 2523;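 active = response below a set limit, under 55% cells CD8-positive and vesicle-bound, and CD8 cells' 90th-percentile brightness under 279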;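 for vesicle binding response: mean PE anti-B7-1 fluorescence of CD8+ cells relative to row control; 100% = QL9-loaded vesicles with DMSO vehicle in the same plate row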); conditions: 2C mouse CD8+ T cells, at 7 µM, stronger effect = lower value; double positive events: measured here: CD8+/vesicle+ event percentage
[7] = biological target: Integrin beta-1 (Homo sapiens) + Integrin alpha-4 (Homo sapiens) (UniProt P13612+P05556); assay: inhibition of HUTS-21 binding to VLA-4, pilot screen, VLA-4 allosteric modulator project, U937 cells, HUTS-21 mAb, flow cytometry, validation set (AID 2674;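 active = inhibition above 50%, about 3 SD of the validation set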;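 note: antibody binding induced by the VLA-4 ligand LDV present at three times its Kd; 0% = LDV ligand with antibody and no compound and 100% = antibody without LDV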); conditions: HUTS-21 LIBS mAb binding, at 6.7 µM, stronger effect = higher value
Integrin beta-1 (Homo sapiens) + Integrin alpha-4 (Homo sapiens), sequence (P05556 whole entry, looked up): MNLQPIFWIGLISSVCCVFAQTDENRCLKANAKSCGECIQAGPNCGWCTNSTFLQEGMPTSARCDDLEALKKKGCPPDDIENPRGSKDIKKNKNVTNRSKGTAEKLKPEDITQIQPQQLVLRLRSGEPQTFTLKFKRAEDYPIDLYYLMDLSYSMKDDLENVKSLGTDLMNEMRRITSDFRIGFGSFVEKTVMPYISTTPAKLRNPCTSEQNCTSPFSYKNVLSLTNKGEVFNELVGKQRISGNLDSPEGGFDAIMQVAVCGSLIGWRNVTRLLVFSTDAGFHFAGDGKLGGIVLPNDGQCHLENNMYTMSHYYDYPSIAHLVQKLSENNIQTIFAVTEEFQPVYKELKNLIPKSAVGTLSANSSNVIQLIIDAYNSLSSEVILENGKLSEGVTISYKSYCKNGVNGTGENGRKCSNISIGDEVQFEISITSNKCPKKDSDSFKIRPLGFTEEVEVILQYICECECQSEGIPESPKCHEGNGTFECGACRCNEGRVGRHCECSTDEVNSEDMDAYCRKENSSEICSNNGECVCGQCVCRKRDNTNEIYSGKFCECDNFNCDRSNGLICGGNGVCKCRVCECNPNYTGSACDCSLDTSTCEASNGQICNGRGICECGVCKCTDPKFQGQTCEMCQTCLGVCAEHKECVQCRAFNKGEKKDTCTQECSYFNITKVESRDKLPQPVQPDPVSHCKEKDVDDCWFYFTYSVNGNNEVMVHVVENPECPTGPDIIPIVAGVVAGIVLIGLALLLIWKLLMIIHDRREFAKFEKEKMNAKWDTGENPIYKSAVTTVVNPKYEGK
Integrin beta-1 (Homo sapiens) + Integrin alpha-4 (Homo sapiens), sequence (P13612 whole entry, looked up): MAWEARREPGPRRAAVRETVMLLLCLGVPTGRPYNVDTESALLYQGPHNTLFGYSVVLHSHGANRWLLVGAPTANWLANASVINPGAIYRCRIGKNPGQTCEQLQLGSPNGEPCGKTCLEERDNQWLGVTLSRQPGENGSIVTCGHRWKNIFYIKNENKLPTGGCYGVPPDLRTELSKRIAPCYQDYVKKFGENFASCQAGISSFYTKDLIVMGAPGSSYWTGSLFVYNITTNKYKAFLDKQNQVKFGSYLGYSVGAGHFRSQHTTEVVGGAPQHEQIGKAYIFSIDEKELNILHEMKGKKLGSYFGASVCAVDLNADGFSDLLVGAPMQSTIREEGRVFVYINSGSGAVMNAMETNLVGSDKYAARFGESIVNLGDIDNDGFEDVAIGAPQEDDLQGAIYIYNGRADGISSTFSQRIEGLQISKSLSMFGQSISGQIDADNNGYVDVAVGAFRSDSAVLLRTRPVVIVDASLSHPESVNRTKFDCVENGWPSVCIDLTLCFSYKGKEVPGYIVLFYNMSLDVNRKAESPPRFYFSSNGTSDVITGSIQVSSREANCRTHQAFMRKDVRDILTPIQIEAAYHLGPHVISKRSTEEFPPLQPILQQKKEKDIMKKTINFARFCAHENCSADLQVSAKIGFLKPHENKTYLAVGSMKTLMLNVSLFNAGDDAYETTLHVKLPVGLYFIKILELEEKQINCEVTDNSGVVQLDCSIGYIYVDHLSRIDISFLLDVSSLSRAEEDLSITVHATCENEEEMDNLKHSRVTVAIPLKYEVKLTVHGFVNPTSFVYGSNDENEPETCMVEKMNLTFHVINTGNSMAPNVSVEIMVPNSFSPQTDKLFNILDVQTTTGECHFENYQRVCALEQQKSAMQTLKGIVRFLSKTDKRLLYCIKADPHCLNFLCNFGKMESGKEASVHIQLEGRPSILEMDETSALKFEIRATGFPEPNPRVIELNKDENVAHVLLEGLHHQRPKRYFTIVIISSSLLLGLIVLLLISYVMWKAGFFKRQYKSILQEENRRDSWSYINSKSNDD

[8] = superoxide lowering in aged yeast cells, pilot screen, validation compound set (AID 2706;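 active = superoxide response below 65% of plate, a cut near 3 SD across the whole screen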;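 note: yeast exposed to compound for one week at 30 degrees C before staining; 100% = mean of all compound wells on the same plate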); conditions: S. cerevisiae aging, superoxide DHE fluorescence; at 10 µM; stronger effect = lower value
[9] = biological target: Beta-adrenergic receptor kinase 1 (Homo sapiens) (UniProt P25098); assay: GRK2 binders displacing RNA aptamer, biochemical, validation, human GRK2, bead flow cytometry (AID 488806;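 active = aptamer binding inhibition above 30%, about 3 SD of noise from non-fluorescent compounds; inactive = inhibition at or below 30%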); conditions: bead-bound GRK2, FAM-aptamer displacement, at 10 µM, stronger effect = higher value
Beta-adrenergic receptor kinase 1 (Homo sapiens), sequence (P25098 whole entry, looked up): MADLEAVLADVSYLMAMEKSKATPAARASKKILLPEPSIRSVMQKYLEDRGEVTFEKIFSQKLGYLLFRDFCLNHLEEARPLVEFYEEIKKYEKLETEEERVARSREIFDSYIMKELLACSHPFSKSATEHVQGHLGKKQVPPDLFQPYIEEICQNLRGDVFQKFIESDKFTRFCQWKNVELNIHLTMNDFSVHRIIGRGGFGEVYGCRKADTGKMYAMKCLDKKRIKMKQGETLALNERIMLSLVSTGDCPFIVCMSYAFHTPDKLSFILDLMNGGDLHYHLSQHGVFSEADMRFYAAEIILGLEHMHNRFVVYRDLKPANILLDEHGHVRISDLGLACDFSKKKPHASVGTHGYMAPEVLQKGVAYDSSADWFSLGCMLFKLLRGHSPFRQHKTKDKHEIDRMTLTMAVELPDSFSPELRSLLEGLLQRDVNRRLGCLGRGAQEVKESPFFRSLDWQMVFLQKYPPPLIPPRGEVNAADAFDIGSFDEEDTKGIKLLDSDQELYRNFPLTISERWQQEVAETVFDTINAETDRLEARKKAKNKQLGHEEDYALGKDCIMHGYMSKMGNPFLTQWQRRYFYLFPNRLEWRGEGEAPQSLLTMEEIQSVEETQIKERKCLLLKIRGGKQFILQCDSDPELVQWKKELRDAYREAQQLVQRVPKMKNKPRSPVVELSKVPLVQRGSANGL

[10] = biological target: Beta-2 adrenergic receptor (Homo sapiens) (UniProt P07550); assay: beta2AR agonists driving receptor internalization, pilot screen, cell-based, FAP fluorogen, flow cytometry, validation set (AID 504459;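 active = percent response above 42, roughly 3 SD of non-fluorescent test compounds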;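 note: agonist-driven loss of surface beta2AR via internalization measured by FAP dye flow cytometry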); conditions: Am2.2-beta2AR cells, FAP surface receptor flow cytometry; at 10 µM; stronger effect = higher value
Beta-2 adrenergic receptor (Homo sapiens), sequence (P07550 whole entry, looked up): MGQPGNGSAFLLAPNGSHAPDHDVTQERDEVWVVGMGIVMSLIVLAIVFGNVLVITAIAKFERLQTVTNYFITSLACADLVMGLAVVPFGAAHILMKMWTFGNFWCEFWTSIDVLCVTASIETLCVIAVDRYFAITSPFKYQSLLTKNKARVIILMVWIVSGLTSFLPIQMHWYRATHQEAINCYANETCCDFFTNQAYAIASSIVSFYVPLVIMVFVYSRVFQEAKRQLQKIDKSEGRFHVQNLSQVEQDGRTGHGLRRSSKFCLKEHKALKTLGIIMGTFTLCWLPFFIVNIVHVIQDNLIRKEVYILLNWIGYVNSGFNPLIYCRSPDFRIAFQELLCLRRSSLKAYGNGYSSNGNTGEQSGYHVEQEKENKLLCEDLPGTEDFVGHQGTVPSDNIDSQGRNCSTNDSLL

[11] = biological target: AP-2 complex subunit beta (Homo sapiens) (UniProt P63010); assay: inhibitors of arrestin peptide binding to AP2, pilot screen, biochemical, validation set, GST-AP2 beads, flow cytometry (AID 504541;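 active = inhibition above 54%, about 3 SD of non-fluorescent compounds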;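 note: AP2 carries R879A mutation and is captured from E. coli lysate; bead-bound FITC arrestin peptide fluorescence measuring arrestin peptide binding to AP2; 0% = DMSO wells and 100% = excess unlabeled arrestin peptide control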); conditions: FITC arrestin peptide, at 10 µM, stronger effect = higher value
[12] = yeast V-ATPase proton transport modulators, S. cerevisiae, pHLuorin, HTS validation (AID 504600; in the data active = response above about 15%;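 note: plate controls were DMSO for no effect and reference compound for full effect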); conditions: S. cerevisiae pHLuorin cytosolic pH, at 10 µM, stronger effect = higher value
[13] = tested on: anti-desmoglein-3 scFv antibody binding to human DSG3; assay: inhibitors of anti-DSG3 scFv binding to DSG3, pilot screen, biochemical, validation compound set, bead-based, flow cytometry (AID 588368;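 active = binding below the plate cutoff, the plate median minus 3 SD, with a reading above zero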;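 note: signal is the median channel fluorescence of bead-bound GFP antibody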); conditions: Protein G beads, DSG3-Fc, scFv-GFP binding, at 10 µM, stronger effect = lower value
[14] = biological target: Lethal factor (Bacillus anthracis) (UniProt P15917); assay: Lethal factor protease inhibitors, Bacillus anthracis, multiplex microsphere cleavage assay, validation set (AID 588461); conditions: flow cytometry, at 10 µM, stronger effect = higher value
[15] = inhibitors of fungal efflux pumps CDR1, CDR2, MDR1, pilot screen, validation compound set, multiplex, phenotypic (AID 588506;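 active = efflux inhibition above 0.42, the validation set average plus 4 SD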;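 note: Nile Red retained in cells so higher fluorescence means more efflux inhibition; 0 = negative control wells and 1 = enniatin B 25 µM full block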); conditions: S. cerevisiae pump-expressing triplex, Nile Red efflux flow cytometry; at 10 µM; stronger effect = higher value
[16] = biological target: ATP-binding cassette sub-family B member 6 (Homo sapiens) (UniProt Q9NP58); assay: ABCB6 transporter inhibitors, pilot screen, K562-ABCB6 cells, flow cytometry, validation set (AID 588550;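 active = inhibition above the screen-wide mean plus 3 SD, about 51%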;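 note: 0% = DMSO wells and 100% = benzethonium chloride 70 µM positive control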); conditions: K562-ABCB6 porphyrin accumulation, 1 h, at 10 µM, stronger effect = higher value
ATP-binding cassette sub-family B member 6 (Homo sapiens), sequence (Q9NP58 whole entry, looked up): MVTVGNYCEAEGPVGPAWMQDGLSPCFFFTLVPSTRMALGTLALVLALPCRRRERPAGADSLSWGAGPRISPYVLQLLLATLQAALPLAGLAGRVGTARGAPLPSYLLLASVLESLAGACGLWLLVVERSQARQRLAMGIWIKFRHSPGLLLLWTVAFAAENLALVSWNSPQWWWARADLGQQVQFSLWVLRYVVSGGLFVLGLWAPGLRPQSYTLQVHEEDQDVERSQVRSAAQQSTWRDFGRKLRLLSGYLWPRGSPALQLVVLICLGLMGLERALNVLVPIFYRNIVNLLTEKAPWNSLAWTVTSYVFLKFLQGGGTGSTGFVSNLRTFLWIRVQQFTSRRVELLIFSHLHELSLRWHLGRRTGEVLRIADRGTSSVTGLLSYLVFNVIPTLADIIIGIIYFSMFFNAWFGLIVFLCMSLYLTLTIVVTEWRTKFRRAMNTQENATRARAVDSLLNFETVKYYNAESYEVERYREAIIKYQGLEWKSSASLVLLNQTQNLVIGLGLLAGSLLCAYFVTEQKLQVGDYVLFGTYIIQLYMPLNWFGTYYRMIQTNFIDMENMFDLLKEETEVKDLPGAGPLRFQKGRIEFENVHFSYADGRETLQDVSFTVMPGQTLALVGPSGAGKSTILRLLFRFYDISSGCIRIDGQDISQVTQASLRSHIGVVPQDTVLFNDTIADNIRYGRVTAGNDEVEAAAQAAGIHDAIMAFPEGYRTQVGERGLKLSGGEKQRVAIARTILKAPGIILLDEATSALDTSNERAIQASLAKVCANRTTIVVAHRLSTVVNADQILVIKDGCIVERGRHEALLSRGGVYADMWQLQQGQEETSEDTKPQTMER

[17] = promoters of myeloid differentiation in arrested cells, primary screen, cell-based, GFP/MAC1 double positive, flow cytometry, validation set (AID 588685;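 active = differentiation response of at least 50%, scaled between solvent and reference control, from cells with both markers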;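 note: compound exposure lasts four days before antibody staining and flow analysis; 0% = DMSO wells and 100% = 5 µM fulvestrant positive control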); conditions: ER-HoxA9 marrow cells, stronger effect = higher value
[18] = measured here: daughter cell gate
[19] = measured here: mother cell gate
[20] = measured here: daughter cell gate response
[21] = measured here: mother cell gate response

C#CCOc1cc(C2C3=C(COC3=O)Nc3cc4c(cc32)OCO4)ccc1OC (stereo unspecified)
107%: GFP response, % of DMSO [3, 19]
100%: GFP response vs DMSO [1, 18]
inactive: GFP response vs DMSO [1] 102% | GFP response relative to DMSO [2] 113% | GFP response, % of DMSO [3] 107%
106%: GFP response relative to DMSO [2, 20]
114%: GFP response relative to DMSO [2, 21]
103%: GFP response vs DMSO [1, 19] | GFP response, % of DMSO [3, 18]

CNCCC(Oc1ccc(C(F)(F)F)cc1)c1ccccc1 (stereo unspecified)
inactive: inhibition [4] -3.3% | inhibition [5] 0.6%

NCCc1ccc(O)cc1
60%: double positive events [6]
inactive: vesicle binding response [6] 185% | inhibition [7] -2.82% | superoxide response (% of plate) [8] 94.8% | aptamer binding inhibition [9] 2% | response [10] -14.8% | inhibition [11] 5.64% | response [12] 5.09% | binding (% of control) [13] 107% | inhibition [4] 5.4% | inhibition [5] 0.3% | inhibition [14] -8.1% | efflux inhibition (fraction of control) [15] -0.09 | inhibition [16] -2% | differentiation response [17] -11.9%

CCC(COC(=O)c1cc(OC)c(OC)c(OC)c1)(c1ccccc1)N(C)C (stereo unspecified)
inactive: vesicle binding response [6] 306% | inhibition [7] 1.44% | superoxide response (% of plate) [8] 93.6% | aptamer binding inhibition [9] 1% | response [10] -24.8% | inhibition [11] -3.75% | response [12] -2.48% | binding (% of control) [13] 98.7% | inhibition [4] -3.5% | inhibition [5] -2.8% | inhibition [14] -8.8% | efflux inhibition (fraction of control) [15] 0.04 | inhibition [16] 15% | differentiation response [17] -3.02%
73.3%: double positive events [6]

CS(=O)(=O)Nc1ccc([N+](=O)[O-])cc1Oc1ccccc1
inactive: inhibition [4] 0% | inhibition [5] -0.9%

CN1[C@@H]2CC[C@H]1CC(OC(=O)C1C=Nc3ccccc31)C2 (stereo partly specified)
52.3%: double positive events [6]
inactive: vesicle binding response [6] 136% | inhibition [7] 20.3% | superoxide response (% of plate) [8] 111% | aptamer binding inhibition [9] 0% | inhibition [11] -15.4% | response [12] -15% | binding (% of control) [13] 93.3% | inhibition [4] 1.4% | inhibition [5] -0.6% | inhibition [14] 4.3% | efflux inhibition (fraction of control) [15] -0.2 | inhibition [16] 7% | differentiation response [17] -3.43%

CC1(C)OC(c2ccccc2)=C/C(=C/C=C2C(=O)NC(=S)NC2=O)O1
160%: GFP response relative to DMSO [2, 21]
99.3%: GFP response vs DMSO [1, 18]
117%: GFP response, % of DMSO [3, 19]
inactive: GFP response vs DMSO [1] 97.8% | GFP response, % of DMSO [3] 119%
active: GFP response relative to DMSO [2] 203%
121%: GFP response, % of DMSO [3, 18]
98.5%: GFP response vs DMSO [1, 19]

C[C@]12CCC(=O)C(O)=C1CC[C@@H]1[C@@H]2CC[C@]2(C)C(=O)CC[C@@H]12
105%: GFP response, % of DMSO [3, 19]
103%: GFP response relative to DMSO [2, 21] | GFP response, % of DMSO [3, 18]
102%: GFP response relative to DMSO [2, 20]
68.3%: double positive events [6]
99.2%: GFP response vs DMSO [1, 19]
97.5%: GFP response vs DMSO [1, 18]
inactive: GFP response vs DMSO [1] 99.3% | GFP response relative to DMSO [2] 102% | GFP response, % of DMSO [3] 104% | vesicle binding response [6] 118% | inhibition [7] 10.3% | superoxide response (% of plate) [8] 97.5% | aptamer binding inhibition [9] 1% | response [10] 4.26% | inhibition [11] 0.25% | response [12] -1.14% | binding (% of control) [13] 110% | inhibition [4] 0.8% | inhibition [5] -1.4% | inhibition [14] -6.6% | efflux inhibition (fraction of control) [15] -0.17 | inhibition [16] 21% | differentiation response [17] 3.28%

C#C[C@]1(O)CC[C@H]2[C@@H]3CCC4=CC(=O)CC[C@@H]4[C@H]3CC[C@@]21CC
inactive: inhibition [4] -0.6% | inhibition [5] -1.3%

O=C1CSC2N1CCNC21CCCCC1 (stereo unspecified)
64.1%: double positive events [6]
inactive: vesicle binding response [6] 191% | inhibition [7] -31.6% | aptamer binding inhibition [9] 0% | response [10] 2.41% | inhibition [11] 4.77% | response [12] 2.26% | binding (% of control) [13] 112% | inhibition [4] -1% | inhibition [5] 1% | inhibition [14] -3.4% | inhibition [16] 42% | differentiation response [17] 28.6%
active: efflux inhibition (fraction of control) [15] 1.11

CN1C(=O)C(=Cc2ccc(SC3CCCCC3)o2)C(=O)N(C)C1=O
92.3%: GFP response vs DMSO [1, 19]
98.3%: GFP response vs DMSO [1, 18]
inactive: GFP response vs DMSO [1] 95.8% | GFP response relative to DMSO [2] 143% | GFP response, % of DMSO [3] 83.5%
84.1%: GFP response, % of DMSO [3, 18]
77.8%: GFP response, % of DMSO [3, 19]
134%: GFP response relative to DMSO [2, 20]
150%: GFP response relative to DMSO [2, 21]

CC(CCc1ccccc1)NC(C)C(O)c1ccc(O)cc1 (stereo unspecified)
inactive: vesicle binding response [6] 166% | inhibition [7] -20.8% | superoxide response (% of plate) [8] 111% | aptamer binding inhibition [9] 1% | inhibition [11] 2.09% | response [12] 5.84% | binding (% of control) [13] 95.4% | inhibition [4] -3.5% | inhibition [5] -0.8% | inhibition [14] -0.5% | efflux inhibition (fraction of control) [15] -0.28 | inhibition [16] 10% | differentiation response [17] -16.4%
49%: double positive events [6]

O=C1NC(=O)N(CCc2ccc(F)cc2)C(=O)/C1=C/c1ccco1
99.4%: GFP response vs DMSO [1, 18]
106%: GFP response relative to DMSO [2, 20]
93.7%: GFP response, % of DMSO [3, 19]
104%: GFP response relative to DMSO [2, 21]
100%: GFP response, % of DMSO [3, 18]
97%: GFP response vs DMSO [1, 19]
inactive: GFP response vs DMSO [1] 98% | GFP response relative to DMSO [2] 104% | GFP response, % of DMSO [3] 98.4%

CC12CN3CC(c4ccccc4)(CN(C1)C31CCCCC1)C2=O
inactive: vesicle binding response [6] 232% | inhibition [7] 9.13% | superoxide response (% of plate) [8] 90.5% | aptamer binding inhibition [9] 4% | response [10] 15.3% | inhibition [11] -0.95% | response [12] 0.31% | binding (% of control) [13] 99.5% | inhibition [4] 2.1% | inhibition [5] -0.1% | inhibition [14] -2.8% | efflux inhibition (fraction of control) [15] -0.03 | inhibition [16] -51% | differentiation response [17] 13.6%
60.1%: double positive events [6]

c1ccc2c(c1)OCC(C1=NCCN1)O2 (stereo unspecified)
inactive: vesicle binding response [6] 163% | inhibition [7] 0.69% | superoxide response (% of plate) [8] 90.8% | aptamer binding inhibition [9] 1% | inhibition [11] -3.31% | response [12] 3.01% | binding (% of control) [13] 99.6% | inhibition [4] -2.1% | inhibition [5] 0.1% | inhibition [14] 0.2% | efflux inhibition (fraction of control) [15] -0.12 | inhibition [16] 7% | differentiation response [17] -19.6%
56.2%: double positive events [6]
